{"source": "PubChem BioAssay"}
{"test": "A549 cell viability effects, profiling panel, calcein-AM fluorescence, 48 h, basal (AID 1162)", "settings": "higher = more signal"}
{"smiles": "CN1CCC(CCCO)=CC1c1cccs1", "note": "(centres undefined)", "z-score": 0.251}
{"smiles": "CCCCCN1CC=CC23O[C@@H]4C=CCOC(=O)[C@@H]4[C@H]2C(=O)N(C(C)CO)[C@@H]3C1=O", "note": "(some centres undefined)", "z-score": -0.33}
{"smiles": "Cc1ccc(S[C@]2(C(=O)NCC(C)C)CC(=O)N(Cc3cc(C(F)(F)F)cc(C(F)(F)F)c3)[C@@H]2c2ccc(CO)cc2)cc1", "z-score": -0.174}
{"smiles": "CC1CC/C=C\\[C@H]2OC34C=CCN(Cn5nnc6ccccc65)C(=O)[C@H]3N(CCCCCO)C(=O)[C@@H]4C2C(=O)O1", "note": "(some centres undefined)", "z-score": -0.306}
{"smiles": "COc1ccc([Si](C)(C)[C@@H]2[C@@H](CCO)O[C@]3(C(=O)N(Cc4cccc(N5CCOC5=O)c4)c4ccccc43)[C@H]2C)cc1", "z-score": -0.687}
{"smiles": "CCCCN1CC=CC23O[C@@H]4C=CCCOC(=O)C4[C@H]2C(=O)N(CCCCCO)[C@@H]3C1=O", "note": "(some centres undefined)", "z-score": 0.761}
{"smiles": "COc1ccc(CCNC(=O)[C@@]2(C)c3ccccc3C(=O)N(c3ccc(C)cn3)[C@H]2c2ccc(CO)cc2)cc1", "z-score": -0.0466}
{"smiles": "COC(=O)[C@@]1(Cc2ccc(OC)cc2)[C@H]2c3cc(C(=O)N4CCCC4)n(Cc4nc5ccccc5[nH]4)c3C[C@H]2CN1C(=O)c1ccccc1", "z-score": -0.43}
{"smiles": "[N-]=[N+]=NCc1ccccc1[C@@H]1OC(c2ccc(OCCCO)cc2)=N[C@]1(CCS(=O)(=O)c1ccccc1)C(=O)N1CCOCC1", "z-score": 0.761}
{"smiles": "CCOC(=O)C1=CC[C@H]2C(=O)N(c3ccccc3)C(=O)[C@@H]12", "z-score": -0.538}
{"smiles": "COC(=O)[C@@]1(Cc2ccc(F)cc2)[C@H]2c3cc(C(=O)N(C)C)n(Cc4ccc(C)o4)c3C[C@H]2CN1C(=O)c1ccccc1", "z-score": 0.0895}
{"smiles": "OCCCC1=CC(C2CC2)N(Cc2cccc(OC(F)(F)F)c2)CC1", "note": "(centres undefined)", "z-score": -0.346}
{"smiles": "CCOc1cc(C(O)C2C=CC3C(=O)N(c4ccccc4)C(=O)C3N2Nc2ccc(C(C)C)cc2)ccc1O", "note": "(centres undefined)", "z-score": -0.65}
{"smiles": "CO[C@H]1O[C@H](CO)[C@@H](OC(=O)Nc2ccccc2)[C@@H]2OC(=O)[C@@H](Cc3ccc4ccccc4c3)C/C=C/C[C@H](Cc3ccc4ccccc4c3)C(=O)O[C@@H]12", "z-score": 0.72}
{"smiles": "CCOC(=O)C[C@H]1[C@H](OC(=O)c2ccc(C(=O)c3ccccc3)cc2)[C@@H](NC(=O)Cc2ccc(OC)cc2)c2cc(OCCCO)ccc2N1C(=O)c1ccc2ccccc2n1", "z-score": 1.33}
{"smiles": "C=CC[C@]1(C(=O)N2CCOCC2)N=C(c2ccc(OCCCO)cc2)O[C@H]1c1ccccc1N=[N+]=[N-]", "z-score": 0.0797}
{"smiles": "NC(=O)[C@@H]1[C@H]2C(=O)O[C@H](c3ccccc3)[C@H](c3ccccc3)N2[C@H](c2ccc(O)cc2)[C@@]12C(=O)Nc1ccc(C#CC3=CCCCC3)cc12", "z-score": -1.42}
{"smiles": "COCCCNC(=O)[C@]1(Cc2ccccc2)N=C(c2ccc(OCCCO)cc2)O[C@@H]1c1ccccc1CN=[N+]=[N-]", "z-score": 1.16}
{"smiles": "CC(C)(C)OC(=O)CC[C@]1(C(N)=O)N=C(c2ccc(OCCCO)cc2)O[C@H]1c1ccccc1", "z-score": -0.73}
{"smiles": "O=C1C2C=CC(C(O)C=Cc3ccc([N+](=O)[O-])cc3)N(Nc3ccccc3F)C2C(=O)N1c1ccccc1", "note": "(centres undefined)", "z-score": -0.212}
{"smiles": "C=C(CCCC)/C(=C/C[C@@H](OC(C)=O)c1ccccc1OCCO)c1cc(C(=O)OC)ccc1OC", "z-score": 1.83}
{"smiles": "O=C1C2C=CC(C(O)c3ccc(F)cc3)N(Nc3ccc([N+](=O)[O-])cc3)C2C(=O)N1c1ccccc1", "note": "(centres undefined)", "z-score": -0.755}
{"smiles": "CC(=O)NCCCC[C@@H]1NC(=O)[C@H]2C[C@@H](C(=O)O)[C@@H](c3ccc(O)cc3)N2C1=O", "z-score": -0.199}
{"smiles": "COc1ccc([Si](C)(C)[C@H]2[C@H](CCn3cc([C@H](O)c4ccccc4)nn3)O[C@@]3(C(=O)N(C)c4ccccc43)[C@@H]2C)cc1", "z-score": 0.239}
{"test": "adipocyte viability effects, profiling panel, cell-based, 3T3-L1 adipocytes, calcein-AM fluorescence, 48 h, basal (AID 1163)", "settings": "3T3-L1 adipocytes viability, higher = more signal"}
{"smiles": "[N-]=[N+]=Nc1ccccc1[C@H]1OC(c2ccc(OCCCO)cc2)=N[C@@]1(Cc1ccccc1)C(=O)N1CCOCC1", "z-score": 0.539}
{"smiles": "CN1C(=O)C2C=CC(C(O)c3ccccc3)N(N3CCCCC3)C2C1=O", "note": "(centres undefined)", "z-score": -0.898}
{"smiles": "C=CCC(OC(C)=O)[C@@H]1[C@@H](N(Cc2ccc(-c3ccccc3)cc2)C(=O)Cc2ccc(F)cc2)c2cc(OCCCO)ccc2N1C(=O)c1ccc2ccccc2c1", "note": "(some centres undefined)", "z-score": 0.0021}
{"smiles": "COc1cc(CO)cc(I)c1O[C@H]1C=C(C(=O)NCCO)C[C@@H](N(C(=O)c2cc3ccccc3oc2=O)C2CCCCCC2)[C@@H]1O", "z-score": 1.54}
{"smiles": "CCCNC(=O)[C@@]1(Sc2ccc(C)cc2)CC(=O)N(Cc2ccccc2C(F)(F)F)[C@@H]1c1ccc(CO)cc1I", "z-score": 1.12}
{"smiles": "NC(=O)[C@@H]1[C@H]2C(=O)O[C@H](c3ccccc3)[C@H](c3ccccc3)N2[C@H](c2ccc(OCCO)cc2)[C@@]12C(=O)Nc1ccc(C#CC3=CCCCC3)cc12", "z-score": 1.06}
{"smiles": "COCCCNC(=O)[C@@]1(Cc2ccccc2)N=C(c2ccc(OCCCO)cc2)O[C@H]1c1ccccc1CN=[N+]=[N-]", "z-score": -0.703}
{"smiles": "Cc1ccc(C2C3C(=O)CC4C(=O)N(c5ccccc5)C(=O)C4C3CN2S(=O)(=O)c2ccc(C)cc2)cc1", "note": "(centres undefined)", "z-score": -0.172}
{"smiles": "O=C(NC1CC1)[C@@H]1c2ccccc2C(=O)N(Cc2cc(F)cc(C(F)(F)F)c2)[C@H]1c1ccc(CO)cc1", "z-score": -0.392}
{"smiles": "COc1cc2c(cc1O)C(c1cccs1)N(Cc1cccc(OC(F)(F)F)c1)CC2", "note": "(centres undefined)", "z-score": -0.0814}
{"smiles": "CCOC(=O)C1=CC[C@@H](c2ccccc2)N(S(=O)(=O)c2ccc(C)cc2)[C@H]1c1ccc(CC)cc1", "z-score": -0.932}
{"smiles": "CN1CCC(CCCO)=CC1c1cccs1", "note": "(centres undefined)", "z-score": 0.335}
{"smiles": "CCCCCN1CC=CC23O[C@@H]4C=CCOC(=O)[C@@H]4[C@H]2C(=O)N(C(C)CO)[C@@H]3C1=O", "note": "(some centres undefined)", "z-score": -0.093}
{"smiles": "Cc1ccc(S[C@]2(C(=O)NCC(C)C)CC(=O)N(Cc3cc(C(F)(F)F)cc(C(F)(F)F)c3)[C@@H]2c2ccc(CO)cc2)cc1", "z-score": 0.518}
{"smiles": "CC1CC/C=C\\[C@H]2OC34C=CCN(Cn5nnc6ccccc65)C(=O)[C@H]3N(CCCCCO)C(=O)[C@@H]4C2C(=O)O1", "note": "(some centres undefined)", "z-score": 0.393}
{"smiles": "COc1ccc([Si](C)(C)[C@@H]2[C@@H](CCO)O[C@]3(C(=O)N(Cc4cccc(N5CCOC5=O)c4)c4ccccc43)[C@H]2C)cc1", "z-score": -0.514}
{"smiles": "CCCCN1CC=CC23O[C@@H]4C=CCCOC(=O)C4[C@H]2C(=O)N(CCCCCO)[C@@H]3C1=O", "note": "(some centres undefined)", "z-score": 0.159}
{"smiles": "COc1ccc(CCNC(=O)[C@@]2(C)c3ccccc3C(=O)N(c3ccc(C)cn3)[C@H]2c2ccc(CO)cc2)cc1", "z-score": -0.2}
{"smiles": "COC(=O)[C@@]1(Cc2ccc(OC)cc2)[C@H]2c3cc(C(=O)N4CCCC4)n(Cc4nc5ccccc5[nH]4)c3C[C@H]2CN1C(=O)c1ccccc1", "z-score": 0.685}
{"smiles": "[N-]=[N+]=NCc1ccccc1[C@@H]1OC(c2ccc(OCCCO)cc2)=N[C@]1(CCS(=O)(=O)c1ccccc1)C(=O)N1CCOCC1", "z-score": 1.96}
{"smiles": "CCOC(=O)C1=CC[C@H]2C(=O)N(c3ccccc3)C(=O)[C@@H]12", "z-score": -0.405}
{"smiles": "COC(=O)[C@@]1(Cc2ccc(F)cc2)[C@H]2c3cc(C(=O)N(C)C)n(Cc4ccc(C)o4)c3C[C@H]2CN1C(=O)c1ccccc1", "z-score": -0.333}
{"smiles": "OCCCC1=CC(C2CC2)N(Cc2cccc(OC(F)(F)F)c2)CC1", "note": "(centres undefined)", "z-score": 0.643}
{"smiles": "CCOc1cc(C(O)C2C=CC3C(=O)N(c4ccccc4)C(=O)C3N2Nc2ccc(C(C)C)cc2)ccc1O", "note": "(centres undefined)", "z-score": -0.538}
{"smiles": "CO[C@H]1O[C@H](CO)[C@@H](OC(=O)Nc2ccccc2)[C@@H]2OC(=O)[C@@H](Cc3ccc4ccccc4c3)C/C=C/C[C@H](Cc3ccc4ccccc4c3)C(=O)O[C@@H]12", "z-score": 0.397}
{"smiles": "CCOC(=O)C[C@H]1[C@H](OC(=O)c2ccc(C(=O)c3ccccc3)cc2)[C@@H](NC(=O)Cc2ccc(OC)cc2)c2cc(OCCCO)ccc2N1C(=O)c1ccc2ccccc2n1", "z-score": -0.121}
{"smiles": "C=CC[C@]1(C(=O)N2CCOCC2)N=C(c2ccc(OCCCO)cc2)O[C@H]1c1ccccc1N=[N+]=[N-]", "z-score": 0.816}
{"smiles": "NC(=O)[C@@H]1[C@H]2C(=O)O[C@H](c3ccccc3)[C@H](c3ccccc3)N2[C@H](c2ccc(O)cc2)[C@@]12C(=O)Nc1ccc(C#CC3=CCCCC3)cc12", "z-score": -0.0881}
{"smiles": "COCCCNC(=O)[C@]1(Cc2ccccc2)N=C(c2ccc(OCCCO)cc2)O[C@@H]1c1ccccc1CN=[N+]=[N-]", "z-score": 0.52}
{"smiles": "CC(C)(C)OC(=O)CC[C@]1(C(N)=O)N=C(c2ccc(OCCCO)cc2)O[C@H]1c1ccccc1", "z-score": 0.13}
{"smiles": "O=C1C2C=CC(C(O)C=Cc3ccc([N+](=O)[O-])cc3)N(Nc3ccccc3F)C2C(=O)N1c1ccccc1", "note": "(centres undefined)", "z-score": -0.846}
{"smiles": "C=C(CCCC)/C(=C/C[C@@H](OC(C)=O)c1ccccc1OCCO)c1cc(C(=O)OC)ccc1OC", "z-score": 0.109}
{"smiles": "O=C1C2C=CC(C(O)c3ccc(F)cc3)N(Nc3ccc([N+](=O)[O-])cc3)C2C(=O)N1c1ccccc1", "note": "(centres undefined)", "z-score": -0.376}
{"smiles": "CC(=O)NCCCC[C@@H]1NC(=O)[C@H]2C[C@@H](C(=O)O)[C@@H](c3ccc(O)cc3)N2C1=O", "z-score": 0.766}
{"smiles": "COc1ccc([Si](C)(C)[C@H]2[C@H](CCn3cc([C@H](O)c4ccccc4)nn3)O[C@@]3(C(=O)N(C)c4ccccc43)[C@@H]2C)cc1", "z-score": -0.233}
